GPR151 activ: human GPR151 activation; Q8TDV0; PathHunter beta-arrestin GPR151 cells, luminescence; activation, % at 11.2 µM; actives 1% (n = 650,000); in the data active means activation above about 4.9%;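 further: 0% = median of compound wells and 100% = cells with positive control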
Target sequence (Q8TDV0 whole entry, looked up): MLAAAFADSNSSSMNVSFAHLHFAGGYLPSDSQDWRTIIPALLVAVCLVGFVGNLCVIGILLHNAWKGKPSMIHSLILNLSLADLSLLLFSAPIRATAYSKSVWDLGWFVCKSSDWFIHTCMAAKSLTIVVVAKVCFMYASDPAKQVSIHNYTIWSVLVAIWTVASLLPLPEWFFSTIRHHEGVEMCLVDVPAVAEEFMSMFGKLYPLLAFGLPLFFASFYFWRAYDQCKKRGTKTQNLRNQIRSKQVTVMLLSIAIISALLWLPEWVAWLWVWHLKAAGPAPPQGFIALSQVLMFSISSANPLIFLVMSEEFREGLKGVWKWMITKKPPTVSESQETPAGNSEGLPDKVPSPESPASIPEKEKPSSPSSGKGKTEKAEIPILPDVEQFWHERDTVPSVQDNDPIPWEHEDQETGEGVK
MITF inh: human MITF inhibition, primary screen. O75030. actives 0.91% (n = 650,000). AlphaScreen MITF homodimerization, bead proximity signal. inhibition, % at 2.6 µM. AID 1259374; in the data active means inhibition above about 50%;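 further: 0% = vehicle wells with protein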
FBW7 act: human FBW7 E3 ligase activation, primary screen | Q969H0 | AlphaScreen FBW7–phospho-cyclin E peptide binding, activator screen | normalized activity (activation), % at 26.1 µM | actives 0.13% (n = 650,000); in the data active means normalized activity above about 1.9%;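 further: purified mutant Fbw7 with reduced substrate affinity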
TEAD-YAP inh: TEAD-YAP interaction inhibition. inhibition, % at 9.12 µM. actives 1.4% (n = 640,000). HEK-TIYL cells, TEAD-Gal4/YAP UAS-luciferase luminescence; in the data active means inhibition above about 32%;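 further: 0% = median of test compound wells and 100% = reference inhibitor wells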
GPR151 confirm: confirmation of human GPR151 activators; shares compounds with GPR151 activ; GPR151 PathHunter beta-arrestin cells, luminescence, 90 min; % of EA-reagent control over plate median; activation, % at 11.2 µM; 6,700 tested, under 10 active; AID 1508609;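 active means mean percent activation across replicates above the confirmation screen cutoff of 4.91%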
GPR119 counter: activates human GPR119 in a GPR151 counter-screen; GPR119 PathHunter beta-arrestin cells, luminescence, 90 min; 0 = compound-well median, 100 = enzyme-acceptor control; shares compounds with GPR151 activ; activation, % at 11.2 µM; actives 0.3% (n = 6,700);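 active means mean percent activation in the counterscreen above 29.09%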;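 further: counterscreen on off-target GPR119 to flag nonselective hits from the GPR151 activator screen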
Numbers without * were called inactive; . = not tested or not shown; ! = not confirmed by another sample. Most compounds without a hit are left out; they make up all but 3.5% or so of the library.

SMILES | GPR151 activ | MITF inh | FBW7 act | TEAD-YAP inh | GPR151 confirm | GPR119 counter
O=C1CC(N(Cc2ccc3c(c2)OCO3)C(=O)c2ccc(Cl)cc2)C(=O)N1c1ccc(Cl)cc1 (stereo unspecified) | 0 | 7 | 0 | 3 | . | .
COc1ccccc1CNC(=O)CSc1cc(C)[nH]c(=O)n1 | 12* | -17 | 0 | 1 | 0 | 7
COc1ccc(OC)c(/C=N/NC(=O)CN2CCCCCC2)c1 | 2 | 23 | 0 | -3 | . | .
Cc1ccc2nc(-c3cccc(NC(=S)NC(=O)c4ccco4)c3)oc2c1 | -2 | -6 | 0 | -54 | . | .
O=C(C1CCOCC1)N1CCCC(CO)(Cc2cccc(Cl)c2)C1 (stereo unspecified) | -2 | 18 | 0 | -50 | . | .
C[C@H]1C(=O)N2CCN(Cc3ccc(F)c(F)c3)C[C@@H]2C(=O)N1C | 6.8* | -6 | 0 | -4 | -1 | 5
CCn1c(SCC(=O)N/N=C(/C)c2ccc(OC)cc2)nc2ccccc21 | 6.8* | 20 | 0 | 13 | -1 | -4
CCOc1ccc2c(=O)c(Oc3ccc(CC)cc3)coc2c1 | 0 | 4 | 0 | 12 | . | .
CC1(C)C(c2cccs2)=[N+]([O-])C2(CCCCCC2=O)N1O (stereo unspecified) | 1 | 8 | 0 | 4 | . | .
CCOC(=O)c1ccc(NC(=O)CC2COc3ccccc3O2)cc1 (stereo unspecified) | 5.8* | 6 | 0 | 8 | 1 | 1
c1ccc(CCN2CCN(c3ccccc3)CC2)cc1 | 6.9* | 21 | 0 | -4 | 1 | 4
COc1ccc(/C=N\Nc2nnc3c(n2)[nH]c2c(C)cccc23)cc1OC | 9.7* | 13 | 1 | -12 | 0 | 8
CCOc1ccc2[nH]c(C)c(CN(C)C)c(=O)c2c1 | 6.8* | -1 | 0 | -4 | 0 | 4
COCCNS(=O)(=O)c1ccc(OC)c(I)c1 | 9.4* | -10 | 0 | 3 | 1 | 9
Cc1oc(-c2cccs2)nc1CSCC(=O)N1CCCC1 | 0 | -5 | 0 | 2 | . | .
CCOc1ccc(N2CC(C(=O)Nc3ccc(Br)cc3CC)CC2=O)cc1 (stereo unspecified) | 4.9* | 4 | 0 | 0 | 0 | 9
CCCSC1=C(C#N)C(c2ccco2)CC(=O)N1 (stereo unspecified) | -1 | 1 | 1 | -6 | . | .
O=[N+]([O-])c1cccc(NP2(=O)C=C(c3ccccc3)OC(c3ccccc3)=C2)c1 | 0 | 4 | 0 | -15 | . | .
Cc1nc(NCCCn2ccnc2)c2ccccc2n1 | 0 | 8 | 0 | 9 | . | .
Cc1cccc(NCC(=O)N/N=C/c2ccccc2O)c1 | 7.2* | 10 | 0 | 1 | 2 | 4
Nc1nnc(CC(=O)N/N=C/c2ccccc2OS(=O)(=O)c2ccccc2)s1 | -1 | -3 | 0 | -2 | . | .
COc1nc(NCCO)nc(-c2c(C)nn(C)c2C)n1 | 14* | 2 | 0 | 8 | -1 | -9
Cc1ccc(CN2CCNC(=O)C2CC(=O)NCCc2cccs2)o1 (stereo unspecified) | -1 | -7 | 0 | 9 | . | .
CNCCCC1c2ccccc2C=Cc2ccccc21 | 10*! | 5 | 0 | 2 | 0 | 2
S=C(Nc1ccc2c(c1)OCO2)Nc1cnccn1 | 5.6* | 9 | 0 | -25 | 1 | 0
SMILES | GPR151 activ | MITF inh | FBW7 act | TEAD-YAP inh | GPR151 confirm | GPR119 counter
Cc1csc2ncc(C(=O)N3CCc4ccccc43)c(=O)n12 | 7.9* | 7 | 0 | -15 | 2 | -2
O=C(CN1CCCC1)Nc1c2c(nc3ccccc13)N(Cc1ccccc1)CC2 | 0 | 30 | 0 | 8 | . | .
Cc1cccc(N(CC(=O)N2CCN(c3ccccc3)CC2)S(=O)(=O)c2ccccc2)c1 | 5.8* | 11 | 0 | 8 | 1 | -3
c1coc(CNc2nc3ccccc3n2CCN2CCOCC2)c1 | 9.8* | -11 | 0 | -19 | 0 | 19
N#Cc1ccc(NN2C(=O)c3cc(Cl)c(Cl)cc3C2=O)c([N+](=O)[O-])c1 | 7.0* | 7 | 0 | 17 | 0 | -4
COc1ccc(OC)c(NC(=O)C2CCN(C(=O)c3ccc(OC)c(OC)c3)CC2)c1 | 1 | -2 | 0 | -3 | . | .
CNCCOc1ccccc1-c1ccccc1 | 0 | 24 | 0 | 0 | . | .
CC(=O)Nc1ccc(OCCn2c(C)c(C=C3C(=O)NC(=O)NC3=O)c3ccccc32)cc1 | 6.4* | 6 | 0 | -8 | -1 | -5
CC(C)n1c(-c2cccc(N)c2)nc2c(NC3CCN(Cc4ccccc4)CC3)ncnc21 | 1 | 11 | 0 | 5 | . | .
O=C(C(O)C(O)C(=O)N1CCOCC1)N1CCOCC1 (stereo unspecified) | 2 | 13 | 0 | 2 | . | .
O=C(CN(C(=O)c1ccc([N+](=O)[O-])cc1)N1C(=O)c2ccccc2C1=O)c1cccs1 | -1 | 11 | 0 | 19 | . | .
CCC(C)NC(=O)C1CCCN(S(=O)(=O)N2CCOCC2)C1 (stereo unspecified) | 8.8* | 6 | 0 | -1 | 0 | 0
Cc1ccccc1NCC(=O)N/N=C\c1cc(Br)cc(Cl)c1O | 9.2* | 10 | 0 | 22 | -1 | -8
Cc1nnc(SCC(=O)Nc2ncc(Cc3cccc(Cl)c3)s2)n1N | 2 | 6 | 0 | -11 | . | .
CCCC1=NN2C(=N)/C(=C/c3ccc(N(C)C)cc3)C(=O)N=C2S1 | 1 | 7 | 0 | 2 | . | .
O=C(O)c1ccc(CNc2c(N3CCCCC3)c(=O)c2=O)cc1 | 7.5* | 1 | 0 | -6 | 0 | -1
CCOC(=O)C1=C(C)NC(SCC(N)=O)=C(C#N)C1c1cccs1 (stereo unspecified) | 0 | 5 | 0 | 5 | . | .
CC(=O)c1c(C)[nH]c(C(=O)N(CC(C)C)CC(C)C)c1C | 1 | 0 | 0 | -5 | . | .
CCOc1ccccc1NC(=O)c1ccc(F)c(S(=O)(=O)N2CCN(c3ccccn3)CC2)c1 | 6.0* | 4 | 0 | 10 | -1 | -2
CCOc1ccc(C(=O)NCCn2cc(SC(=N)N)c3ccccc32)cc1 | 5.0* | 1 | 0 | 10 | 0 | -4
O=C1/C(=C\c2ccc(-c3ccc(Cl)cc3)o2)Sc2ccccc21 | 8.4* | 10 | 0 | -9 | 0 | 0
Cc1cccc(NC(=O)CSc2nsc(SCC(=O)Nc3cccc(C)c3)n2)c1 | -1 | -6 | 0 | -2 | . | .
CCCCNc1nc2ccccc2c2nc(-c3ccncc3)nn12 | 0 | -5 | 0 | -4 | . | .

Assay outcomes: PubChem BioAssay, The Scripps Research Institute Molecular Screening Center
